Here are results for 36 molecules from PubChem BioAssay (Tox21).

The structures appear in SMILES notation. Records with an inconclusive call do not appear. Active and inactive are the calls of the source. Unless noted, calls follow the shape of the dose curve; as a rule, active = well fitted activation curve with a large enough effect in the repeat runs; inconclusive = weak or mixed curves; inactive = no such curve, though single readings can be large or run the other way.
% is scaled to controls: 0 for no effect and ±100 for the full control effect; potency is read from the fitted curve at half-maximal effect.

Test system in the first assay: not listed separately
In words: qHTS assay to identify small molecule agonists of the estrogen related receptor (ERR) signaling pathway (AID 1224820). Conditions: ERR reporter cell line, luciferase agonist mode; series mostly up to 46.1 µM; activation: at the top concentration. A digest of the protocol: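 Following a 6 h settling period, 2,000 ERR cells per well receive DMSO-dissolved compounds by pin tool and incubate 18 h at 37 C; agonist activity is scored from One-Glo luminescence read 30 min post-addition.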
(qHTS replaces the single test concentration by a dilution series.)
On to `O=c1cc(O)cc(/C=C/c2ccc(O)c(O)c2)o1`, for which the “activation” value is 5.25% (inactive).

Turning to `N[C@@H](CS(=O)O)C(=O)O`, the “activation” value was 2.99% (inactive).

Take `C[C@@H]1C(=O)NC2=Nc3cccc(Cl)c3CN21`: the “activation” value is 13.3% (inactive).

Regarding `CN(CCCOc1ccc(Cc2ccccc2)cc1)CCC(=O)O`, the “activation” value was -9.16% (inactive).

Take `COc1ccccc1N1CCN(CCCCN2C(=O)c3ccccc3C2=O)CC1`: the “activation” value is 6.7% (inactive).

Take `NCC(O)C1CCCCCCC1` (stereo unspecified): the “activation” value is 1.68% (inactive).

For `O=C(Nc1ccc2[nH]ncc2c1)C1CCC1`, the Potency was 12.8 µM (active).

On to `Cc1cccc(-c2[nH]ncc2-c2ccc3ncccc3n2)n1`, for which the “activation” value was -67.3% (inactive).

In the case of `N[C@@H](Cc1cnc[nH]1)C(=O)O`, the “activation” value is -15.4% (inactive).

Consider `CN1CCc2cc(NC(=O)Nc3cccnc3)ccc21`, for which the Potency was 9.08 µM (active).

Regarding `CCNc1nc2c(ncn2[C@H]2C[C@H](O)[C@@H](CO)O2)c(=O)[nH]1`, the “activation” value is 13.2% (inactive).

In the case of `CCCCCCCCCCCCCCCC(=O)OC(CC(=O)O)C[N+](C)(C)C` (stereo unspecified), the “activation” value was -1.54% (inactive).

Turning to `Cc1cc(NC(=O)Nc2ccc3c(ccn3C)c2)sn1`, the Potency is 10.2 µM (active).

`O=c1ccn([C@@H]2O[C@H](COP(=O)(O)OP(=O)(O)O)[C@@H](O)[C@H]2O)c(=O)[nH]1`: the “activation” value is -14.2% (inactive).

For the molecule `CCN1C(=O)C=CC1=O`, the “activation” value was 8.82% (inactive).

`CNCCC=C1c2ccccc2CCc2ccccc21`: the “activation” value was 11.5% (inactive).

Consider `CN[C@H](CC(=O)O)C(=O)O`, for which the “activation” value was 16% (inactive).

In the case of `CCCCCC[C@@H]([C@@H](C)O)n1cnc2c(N)ncnc21`, the “activation” value is -19.5% (inactive).

With `CCCCC#Cc1nc(NC)c2ncn([C@@H]3O[C@H](CO)[C@@H](O)C3O)c2n1` (stereo partly specified), the “activation” value was -10.6% (inactive).

In the case of `CNc1ncnc2c1ncn2[C@@H]1O[C@H](CO)C(O)[C@H]1O` (stereo partly specified), the “activation” value was 5.49% (inactive).

With `CCOC(=O)C(C)Oc1cccc2c(=O)n(CC(=O)Nc3ccc4c(c3)OCCO4)ccc12` (stereo unspecified), the “activation” value was -3.77% (inactive).

Regarding `O=c1cc(-c2ccccc2F)[nH]c2cc3c(cc12)OCO3`, the “activation” value is 13.7% (inactive).

For `CCSC(=N)N`, the “activation” value was 3.34% (inactive).

On to `Nc1ccc(N2C(=O)c3ccccc3C2=O)c(Cl)c1`, for which the “activation” value was 14.2% (inactive).

In the case of `NC(N)=NCCCCN=C(N)N`, the “activation” value was 1.52% (inactive).

For the molecule `N#CC(C#N)=C(N)/C(C#N)=C/c1ccc(O)cc1`, the “activation” value was 8.32% (inactive).

In the case of `NC[C@H]1O[C@@H](n2cnc3c(N)ncnc32)[C@H](O)[C@@H]1O`, the “activation” value was -12.1% (inactive).

`O=C(O)Cc1c[nH]c2ccc(O)cc12`: the “activation” value was -20.4% (inactive).

Consider `N=C(N)SCCc1cnc[nH]1`, for which the “activation” value is -5.3% (inactive).

With `O=c1c(O)c(-c2cc(O)c(O)c(O)c2)oc2cc(O)cc(O)c12`, the “activation” value is -11.8% (inactive).

Consider `Cn1cc(C(=O)OCC2CCN(CCNS(C)(=O)=O)CC2)c2ccccc21`, for which the “activation” value was 9.04% (inactive).

As for `N#C/C(=C\c1ccc(O)c(O)c1)C(=O)NCCc1ccccc1`, the “activation” value was 9.91% (inactive).

On to `Cc1nc(N=Nc2ccc(C(=O)O)cc2)c(COP(=O)(O)O)c(C=O)c1O`, for which the “activation” value is 1.55% (inactive).

As for `CN=c1nc(-c2ccccc2)n(-c2ccccc2)s1`, the “activation” value is -17.8% (inactive).

Consider `C=CCn1c(=O)c2c(nc(-c3ccc(S(=O)(=O)O)cc3)n2C)n(C)c1=O`, for which the “activation” value is 3.5% (inactive).

Take `Nc1ncnc2c1nc(Sc1ccc(Cl)cc1)n2[C@H]1OC2COP(=O)(O)O[C@@H]2C1O` (stereo partly specified): the “activation” value was 6.26% (inactive).

For another assay, the system named is estrogen-related receptor alpha (ERRalpha) with PGC-1alpha coactivator, human. Nature of the assay: qHTS assay to identify small molecule antagonists of the estrogen related receptor signaling pathway with the pleiotropic PPARgamma coactivator (PGC) (AID 1224821; calls by dose curve; also: nearly all actives have a fitted effect of over 50% in size;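 as to activity change, negative = inhibition: lower luminescence signal means antagonism of PGC/ERR signalling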). Conditions: ERR/PGC reporter cell line, luciferase, antagonist mode; series mostly up to 46.1 µM; activity change, negative = inhibition: at the top concentration. An outline of the steps: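 Screening used NTP's PGC/ERR cells, dosed via pin tool with compound in DMSO alongside positive and negative controls. After 18 h at 37 C, One-Glo reagent sat 30 min at room temperature before luminescence detection.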
Turning to `O=c1cc(O)cc(/C=C/c2ccc(O)c(O)c2)o1`, the “activity change, negative = inhibition” value was -3.53% (inactive).

In the case of `N[C@@H](CS(=O)O)C(=O)O`, the “activity change, negative = inhibition” value is 2.48% (inactive).

Consider `C[C@@H]1C(=O)NC2=Nc3cccc(Cl)c3CN21`, for which the “activity change, negative = inhibition” value was 8.97% (inactive).

With `CN(CCCOc1ccc(Cc2ccccc2)cc1)CCC(=O)O`, the “activity change, negative = inhibition” value is -3.08% (inactive).

As for `COc1ccccc1N1CCN(CCCCN2C(=O)c3ccccc3C2=O)CC1`, the “activity change, negative = inhibition” value is -10.3% (inactive).

For the molecule `NCC(O)C1CCCCCCC1` (stereo unspecified), the “activity change, negative = inhibition” value is -5.46% (inactive).

Turning to `O=C(Nc1ccc2[nH]ncc2c1)C1CCC1`, the “activity change, negative = inhibition” value is 164% (inactive).

For the molecule `Cc1cccc(-c2[nH]ncc2-c2ccc3ncccc3n2)n1`, the Potency was 1.44 µM (active).

With `N[C@@H](Cc1cnc[nH]1)C(=O)O`, the “activity change, negative = inhibition” value is -23.6% (inactive).

As for `CN1CCc2cc(NC(=O)Nc3cccnc3)ccc21`, the “activity change, negative = inhibition” value is 107% (inactive).

Consider `CCNc1nc2c(ncn2[C@H]2C[C@H](O)[C@@H](CO)O2)c(=O)[nH]1`, for which the “activity change, negative = inhibition” value is 1.1% (inactive).

As to `CCCCCCCCCCCCCCCC(=O)OC(CC(=O)O)C[N+](C)(C)C` (stereo unspecified), the “activity change, negative = inhibition” value is 37.1% (inactive).

As to `Cc1cc(NC(=O)Nc2ccc3c(ccn3C)c2)sn1`, the “activity change, negative = inhibition” value was 115% (inactive).

Regarding `O=c1ccn([C@@H]2O[C@H](COP(=O)(O)OP(=O)(O)O)[C@@H](O)[C@H]2O)c(=O)[nH]1`, the “activity change, negative = inhibition” value is -16.2% (inactive).

With `CCN1C(=O)C=CC1=O`, the “activity change, negative = inhibition” value was 34.6% (inactive).

Take `CNCCC=C1c2ccccc2CCc2ccccc21`: the “activity change, negative = inhibition” value was 112% (inactive).

With `CN[C@H](CC(=O)O)C(=O)O`, the “activity change, negative = inhibition” value was -1.87% (inactive).

For `CCCCCC[C@@H]([C@@H](C)O)n1cnc2c(N)ncnc21`, the “activity change, negative = inhibition” value was 82.5% (inactive).

On to `CCCCC#Cc1nc(NC)c2ncn([C@@H]3O[C@H](CO)[C@@H](O)C3O)c2n1` (stereo partly specified), for which the “activity change, negative = inhibition” value was 120% (inactive).

Consider `CNc1ncnc2c1ncn2[C@@H]1O[C@H](CO)C(O)[C@H]1O` (stereo partly specified), for which the “activity change, negative = inhibition” value was 127% (inactive).

Consider `CCOC(=O)C(C)Oc1cccc2c(=O)n(CC(=O)Nc3ccc4c(c3)OCCO4)ccc12` (stereo unspecified), for which the “activity change, negative = inhibition” value is 101% (inactive).

For the molecule `O=c1cc(-c2ccccc2F)[nH]c2cc3c(cc12)OCO3`, the “activity change, negative = inhibition” value is 94.4% (inactive).

Regarding `CCSC(=N)N`, the “activity change, negative = inhibition” value is -5.27% (inactive).

On to `Nc1ccc(N2C(=O)c3ccccc3C2=O)c(Cl)c1`, for which the “activity change, negative = inhibition” value was -5.8% (inactive).

For `NC(N)=NCCCCN=C(N)N`, the “activity change, negative = inhibition” value is 11.9% (inactive).

On to `N#CC(C#N)=C(N)/C(C#N)=C/c1ccc(O)cc1`, for which the “activity change, negative = inhibition” value is 2.55% (inactive).

With `NC[C@H]1O[C@@H](n2cnc3c(N)ncnc32)[C@H](O)[C@@H]1O`, the “activity change, negative = inhibition” value is 35.9% (inactive).

In the case of `O=C(O)Cc1c[nH]c2ccc(O)cc12`, the “activity change, negative = inhibition” value was -5.77% (inactive).

As for `N=C(N)SCCc1cnc[nH]1`, the “activity change, negative = inhibition” value was -1.3% (inactive).

Regarding `O=c1c(O)c(-c2cc(O)c(O)c(O)c2)oc2cc(O)cc(O)c12`, the “activity change, negative = inhibition” value was 5.59% (inactive).

Turning to `Cn1cc(C(=O)OCC2CCN(CCNS(C)(=O)=O)CC2)c2ccccc21`, the “activity change, negative = inhibition” value was 3.95% (inactive).

Regarding `N#C/C(=C\c1ccc(O)c(O)c1)C(=O)NCCc1ccccc1`, the “activity change, negative = inhibition” value was 111% (inactive).

In the case of `Cc1nc(N=Nc2ccc(C(=O)O)cc2)c(COP(=O)(O)O)c(C=O)c1O`, the “activity change, negative = inhibition” value is -7.35% (inactive).

Consider `C=CCn1c(=O)c2c(nc(-c3ccc(S(=O)(=O)O)cc3)n2C)n(C)c1=O`, for which the “activity change, negative = inhibition” value was -27.5% (inactive).

Turning to `Nc1ncnc2c1nc(Sc1ccc(Cl)cc1)n2[C@H]1OC2COP(=O)(O)O[C@@H]2C1O` (stereo partly specified), the “activity change, negative = inhibition” value is 103% (inactive).
